DT40 TDP1 CPT – DT40-hTDP1 cell growth loss with CPT; chicken DT40 Tdp1-/-;hTDP1 cells + 20 nM CPT, ATP luminescence, 48 h; Potency, µM (series often up to 46.2 µM), without a hit: top-dose activity change, negative = growth inhibition, most hits filed as inhibitors; 420,000 compounds, 12% hits; AID 686979; note: nearly all actives have a fitted effect of over 55% in size
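Chicken DT40 Tdp1-/- cells stably complemented with human TDP1 were seeded at 400 cells/well in medium containing 20 nM camptothecin, exposed to pin-transferred compounds, and grown at 37 °C for at least 48 hr. Viability was read as ATP luminescence.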
KB-3-1 cytotox – KB-3-1 parental cell cytotoxicity; KB-3-1 viability, CellTiter-Glo ATP luminescence, 72 h; Potency, µM (doses to about 46.1 µM), actives largely listed as cytotoxic; 400,000 compounds, 1.4% hits; AID 1347075; note: nearly all actives have a fitted effect of over 60% in size
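KB-3-1 parental drug-naive adenocarcinoma cells in DMEM/10% FBS, incubated 72 h at 37 C with pin-transferred compounds across a concentration series. Viability by CellTiter-Glo luminescence; concentration-response curves fitted after normalization.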
TDP1 cell noCPT – qHTS for Inhibitors of human tyrosyl-DNA phosphodiesterase 1 (TDP1): qHTS in cells in absence of CPT. Potency, µM (top dose mostly 46.2 µM), inactives show at the highest dose activity change, negative = growth inhibition, most hits filed as inhibitors. 420,000 compounds, 15% hits. AID 686978, 2013. DT40 Tdp1-/- hTDP1 cells, no CPT, ATP luminescence, 48 h; note: nearly all actives have a fitted effect of over 55% in size
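Growth of hTDP1-complemented DT40 Tdp1-knockout cells is measured by ATP luminescence after at least 48 hr compound exposure at 37 °C, with DMSO substituting for the 20 nM CPT used in the parallel screen.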
HT1080 IDH1KD tx – HT-1080 IDH1 knockdown cell toxicity (counter line). AID 686971. 360,000 compounds, 2% hits. Potency, µM (series often up to 46.1 µM), for the others: top-dose activity, negative = toxicity, usual class: cytotoxic. HT-1080 IDH1 knockdown viability, ATP luminescence, 48 h;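 note: 0% = DMSO wells and -100% = cell-free medium wells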
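After a 2 h attachment period, IDH1KD HT-1080 cells took pin-transferred compound for 48 h at 37 °C; ATP-based luminescence after 10 min room-temperature reagent incubation reported viability.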
KB-V1 cytotox – KB-V1 MDR subline cytotoxicity; Potency, µM (highest dose often 46.1 µM), most hits filed as cytotoxic; 400,000 compounds, 3.4% hits; KB-V1 MDR cells viability, CellTiter-Glo, 72 h; AID 1347076; note: nearly all actives have a fitted effect of over 60% in size
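Potencies derive from concentration-effect curves fitted to normalized luminescence (CellTiter-Glo) of KB-V1 cells treated for 72 h at 37 degrees C in phenol-red-free DMEM containing 10% FBS.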
HT1080-NT tox – kills 2HG-producing HT-1080-NT fibrosarcoma cells; HT-1080-NT fibrosarcoma viability, CellTiter-Glo ATP luminescence, 48 h; Potency, µM (top dose mostly 46.1 µM), for inactives: top-dose activity, negative = less viability, hits mostly cytotoxic; 360,000 compounds, 1.6% hits;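 note: NT is the 2HG producing partner of a matched IDH1 knockdown line; 0% = DMSO-treated cells and -100% = media-only wells without cells; nearly all actives have a fitted effect of over 55% in size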
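Viability of the 2HG-overproducing fibrosarcoma line after 48 hours of compound exposure at 37 degrees C was determined by luminescence with CellTiter-Glo, and concentration-effect curves were then fitted and categorized.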
* = called active by the depositor; i = inactive; ? = inconclusive; . = no result given; ! = not confirmed by another sample; [ ] = another dose, or the depositor's remark. Most compounds without a hit are left out; they make up all but 19% or so of the library. Calls come from the whole dose curve; as a rule, active = well fitted curve in the direction sought with a large enough effect; inconclusive = small, poorly fitted or top-dose-only effect, or another doubt; inactive = no such curve, though single readings can be large; an effect the other way counts as inactive or inconclusive. Unless noted, % is set by controls: 0 for no effect and ±100 for the full control effect; potency is the fitted concentration of half-maximal effect.

SMILES	DT40 TDP1 CPT	KB-3-1 cytotox	TDP1 cell noCPT	HT1080 IDH1KD tx	KB-V1 cytotox	HT1080-NT tox
C=CCN(C(=O)c1ccccc1)c1ccc(OC)cc1	13µM*	?	22µM*	?	i	?
CCC(C)NC(=O)c1csc2c1CCCCC2 (configuration not stated)	-9%	i	-9%	0%	i	4%
COc1ccc(-c2nc3ccccc3n2Cc2ccc(C(C)C)cc2)cc1	.	i	.	.	?	.
O=C(NNCC(O)COc1ccccc1)c1ccccc1 (configuration not stated)	-23%	i	-7%	17%	i	4%
CC(=O)Nc1cc(-c2cccc(C(=O)N(C)C)c2)cn2c(-c3ccc(F)cc3)cnc12	?	i	?	-21%	i	-14%
C=C1C=C(C)n2ncc(C(=O)Nc3ccc(NC(C)=O)c(Cl)c3)c2N1	?	?	?	.	i	.
O=C(O)c1ccccc1N/N=C/C1=C(N2CCOCC2)C(=C\c2ccccc2)/CC1	21µM*	i	12µM*	16%	i	17%
OC(CNCCc1ccccc1)COc1ccc(OCC(O)CNCCc2ccccc2)cc1 (configuration not stated)	-92%	21µM*	16µM*	23µM*	?	?
CCCCNC(=O)C1(C)CCN1C(=O)c1cccc(OC(C)=O)c1C (configuration not stated)	4%	i	5%	28%	i	?
COc1ccc(N(CC(=O)N2CCN(c3cc(C)ccc3C)CC2)S(=O)(=O)c2c(C)noc2C)cc1	23µM*	?	13µM*	13%	i	9%
Cc1ccc(NC(=O)COC(=O)CC2CC3CCC2C3)cc1S(=O)(=O)N1CCOCC1 (configuration not stated)	2%	i	-22%	6%	i	-2%
COc1ccc(/C=N/NC(=O)CSCC(=O)Nc2ccccc2)cc1OC	-4%	i	-6%	-6%	i	7%
Fc1ccc(-c2noc3ncnc(N4CCCCC4)c23)cc1	18µM*	i	23µM*	.	i	.
Cc1nc(-c2ccc(S(=O)(=O)N3CCN(c4cccc(Cl)c4)CC3)cc2)co1	?	i	?	.	i	.
CCOc1ccc(S(=O)(=O)NC(C)(C)C)cc1-c1nc2c(C(C)(C)C)nn(C)c2c(=O)[nH]1	21µM*	i	?	?	i	?
Cn1c2c(c(=O)n(C)c1=O)C(c1ccccc1[N+](=O)[O-])CC(=O)N2 (configuration not stated)	-24%	i	?	.	i	.
COc1ccc(N2C(=O)C3C4c5ccccc5C(C=Nc5ccc(C)cc5C)(c5ccccc54)C3C2=O)cc1 (configuration not stated)	?	i	?	-7%	?	1%
CCOc1ccc(Cn2c(CNS(=O)(=O)c3ccc([N+](=O)[O-])cc3)nc3cccnc32)cc1	-15%	.	-19%	.	.	.
O=C(N/C(=C\c1ccccc1)C(=O)N1CCOCC1)c1ccccc1Br	4%	i	3%	2%	i	8%
O=C(NCC1Cc2cccc(-c3ncccn3)c2O1)c1cccc(-c2ccccc2F)c1 (configuration not stated)	-10%[9.04 µM]	.	?	.	.	.
CSc1ccc(C2=C/C(=C3/SC(=S)NC3=O)c3ccccc3O2)cc1	?	i	?	0%	i	14%
COc1ccc(/C=N/N(Cc2ccccc2)c2ccccc2)cc1O	?	i	?	23µM*	?	15µM*
COc1cc(CNC(=O)c2cc(-c3ccc(OC)cc3C)n[nH]2)cc(OC)c1	?	i	-11%	30%	i	4%
COC(=O)[C@]1(Cc2ccccc2)N[C@H](CN(C)S(=O)(=O)c2ccc(C(C)(C)C)cc2)[C@@H]2C(=O)N(C)C(=O)[C@@H]21	18µM*	i	?	5%	i	8%
Fc1cccc(Cc2noc(CN3CCN(C4CCc5ccccc5C4)CC3)n2)c1 (configuration not stated)	?	i	?	-10%	?	-9%
SMILES	DT40 TDP1 CPT	KB-3-1 cytotox	TDP1 cell noCPT	HT1080 IDH1KD tx	KB-V1 cytotox	HT1080-NT tox
COc1ccccc1CNc1cc(C)nc2nc(-c3ccc(C)cc3)nn12	.	i	.	.	?	.
CCN(CC)CCn1c(SCC(=O)NCc2ccco2)nc2c(sc3ccccc32)c1=O	?	i	?	10%	i	2%
Cc1cnc(C=O)c2cccc([N+](=O)[O-])c12	5.8µM*	i	3.7µM*	?	i	-10%
Cc1c(CCC(=O)NCCCCCC(=O)O)c(=O)oc2c(C)c3oc4c(c3cc12)CCCC4	-14%	i	-29%	0%	i	0%
COc1ccc(OC)c(C2Nc3c(C)cc(C)cc3-c3cc(C)nn32)c1 (configuration not stated)	16µM*	i	21µM*	.	i	.
c1ccc2c(OCCCCN3CCCC3)cccc2c1	?	i	26µM*	-11%	i	-12%
O=C(NN1C(=O)/C(=C/c2ccc(O)cc2)SC1=S)c1ccccc1O	-2%	i	?	-5%	i	-5%
C#CCOCCOCCOCCNc1nc(N2CCN(C(=O)CCCCCCCCCCNC(=O)[C@H](CCCCN)n3cc(C[C@@H](C)CC)nn3)CC2)nc(N2CCN(C(=O)CCCCCCCCCCNC(=O)[C@@H]([C@H](C)O)n3cc(C)nn3)CC2)n1	4.6µM*	?	5.2µM*	?	9.2µM*	?
Oc1ccc(-c2cc(-c3ccc(O)cc3)nc(-c3ccccc3)n2)cc1	?	i	?	?	i	12µM*
Cc1nn(-c2ccccc2)c(Cl)c1C(=O)NCc1cccs1	15%	i	?	27%	15µM*	14%
Cc1nn(Cc2ccccc2)c(Cl)c1C(=O)NCc1ccc(C)n1C	-1%	i	-9%	1%	15µM*	2%
CC(=O)Cc1nsc(NC(=O)c2ccco2)n1	-16%	i	?	6%	i	3%

Screens deposited in PubChem by National Center for Advancing Translational Sciences (NCATS).
